Test results published in PubChem BioAssay (NCI).
Several values for one entry are separate records, joined by “and”; a condition that tells them apart may be missing. Equal entries are not always repeated. The panel holds about 83,000 compounds, 20% with a hit somewhere; the sample as a whole holds those more often.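 In brief: 96-well plates, 48 h treatment, single concentration, percent growth endpoint.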 The source holds several records for some structures; these can differ, active in one and inactive in another. Activity calls are given as the source filed them.

System: SR leukemia
Experiment: NCI-60 one-dose screen, 48 h (100 = growth as untreated, 0 = no growth, -100 = all killed)
Conditions: 10 µM
Experimental: Growth inhibition of the SR human tumor cell line is measured as a screen for anti-cancer activity. Cells are grown in 96 well plates and exposed to the test compound for 48 hours. Compounds are tested at a single concentration, which is 10^-5 M for most compounds. The reported endpoint is percent growth (GI% or GIPRCNT), where numbers from 0 - 100% represent growth inhibition, and numbers from -100% - 0 represent cell death. For example, a value of 40 represents 60% growth inhibition. A value of 0 means no net growth occurred over the course of the experiment. A value of -40 indicates 40% of cells at the beginning of the experiment died by the end of the experiment. A value of -100 means all cells are dead at the end of the experiment.
NCI-60 Human Tumor Cell Lines Screen was performed using the standard one-dose NCI protocol, which is described in more detail at https://dtp.cancer.gov/discovery_development/nci-60/default.htm.
Compounds with GIPRCNT values below 10 were considered active. Activity score was based on GIPRCNT using the following formula: […]
Score is 0 for GIPRCNT values of 100 or above, 50 for GIPRCNT values of 0, and 100 for GIPRCNT values of -100.

Compound | growth
CC1(C)OB(c2ccc(Cn3cc(F)c(=O)[nH]c3=O)cc2)OC1(C)C | 106% (inactive)
CC#C[C@]1(O)CC[C@H]2[C@@H]3CCC4=CC(=O)CCC4=C3[C@@H](c3ccc4c(c3)OCO4)C[C@@]21C | 60.8% (inactive)
O=C(O)c1sccc1O | 67.7% (inactive)

Same assay, conditions: 10 µM unless noted

Compound | growth
Clc1ccc(NC(Nc2ccc(Cl)cc2)C(Cl)(Cl)Cl)cc1 | 99.4% (inactive)
Cc1cc(O)c(C(C)C)cc1N | 97.1% (inactive) and 115% (inactive)
Cc1cc(C)c(N)c(Br)c1 | 98.8% (inactive) and 100% (inactive)
Cn1c(SSc2ccc(-c3cccnc3)n2C)ccc1-c1cccnc1 | 86.8% (inactive) and 58.3% (inactive)
CC(C)N=c1cc2n(-c3ccc(Cl)cc3)c3ccccc3nc-2cc1Nc1ccc(Cl)cc1 | -35.4% (active) and 9.31% (active)
Cc1ccc(NCSc2ccc(Cl)cc2)cc1 | 62.5% (inactive) and 67.7% (inactive)
Oc1ccc(/C=C/c2ccccc2)cc1 | 48.6% (inactive) and 69.6% (inactive)
CCN(CC)CCNc1ccc(C)c2sc3ccccc3c(=O)c12 (tested in a mixture with another compound) | 8.47% (active) and 20% (inactive)
Cc1cccc(/C=C\C(=O)c2ccccc2)c1 | 42.8% (inactive) and -0.91% (active)
O=C(O)CN(CCN(CC(=O)O)CC(=O)O)CCN(CC(=O)O)CC(=O)O | -21% (active) and 105% (inactive) and 101% (inactive)
C[N+](C)(C)CN1C(=O)c2ccccc2C1=O | 83.8% (inactive)
COC(=O)c1nc(N)nc(C(=O)OC)c1C(=O)c1ccc(OC)cc1 | 90.2% (inactive) and 22.8% (inactive)
COc1cc(NS(C)(=O)=O)ccc1Nc1c2ccccc2nc2c(C)cccc12 | 4.23% (active) and -21.5% (active)
O=[N+]([O-])c1ccc(Oc2ccccc2)cc1 | 89.7% (inactive) and 102% (inactive)
O=C(Nc1ccc(Br)cc1)c1cc(Br)ccc1O | 1.42% (active)
CCOc1ccc2cc(-c3nn(CC4CCN(C)CC4)c4ncnc(N)c34)ccc2c1 | 65.4% (inactive) and -27.1% (active)
NS(=O)(=O)c1cc2c(cc1Cl)NC(C(Cl)Cl)NS2(=O)=O (stereo not given) | 99.8% (inactive)

Compound | growth
COc1cc2c(Nc3ccc(Cl)c(Cl)c3F)ncnc2cc1OCC1C[C@@H]2CN(C)C[C@@H]2C1 (stereo not given in full) | -23.1% (active) and -45.4% (active)
CN(C)c1ccc(C(=C2C=CC(=[N+](C)C)C=C2)c2ccccc2Cl)cc1 | -38.3% (active)
CN(C)c1ccc2nc3ccc(=[N+](C)C)cc-3sc2c1 | 29.2% (inactive) and 39.6% (inactive) and 51.5% (inactive)
N#CC(C#N)=C/C=C/c1cccc([N+](=O)[O-])c1 | -3.67% (active) and 3.74% (active)
CCOC(=O)Nc1ccc2c(c1)/C(=N\NC(N)=S)c1ccccc1-2 | 47.2% (inactive) and 34.7% (inactive)
ClC/C=C/CSc1ncnc2nc[nH]c12 | 74.4% (inactive)
N=C1N=C(N)CS1 | 99.2% (inactive)
CC1(c2ccc3ccccc3c2)CCC(=O)O1 (stereo not given) | 92.2% (inactive)
CCOc1ccc(Nc2c3ccccc3nc3ccccc23)cc1 | 81.6% (inactive) and 7.88% (active) and -40.6% (active)
O=[N+]([O-])c1ccc(/C=N\NC(=S)Nc2ccc(F)cc2)cc1 | 99.7% (inactive)
Cc1nnc(NC/C=C/c2ccccc2)s1 | 113% (inactive)
CN1CCN(CCC=C2c3ccccc3Sc3ccc(S(=O)(=O)N(C)C)cc32)CC1 | 2.47% (active)
O=C1c2ccccc2C(=O)c2c(NCCNCCO)ccc(NCCNCCO)c21 | 57.6% (inactive) and 5.34% (active) and -17.9% (active)
Nc1ccn(C2OC(CO)C(O)C2O)c(=O)n1 (stereo not given) | 14.8% (inactive)
Cn1cc(-c2cc3c(Nc4ccc(CC(=O)Nc5cc(C(C)(C)C)on5)cc4)ncnc3[nH]2)cn1 | 2.58% (active)
CC(=O)c1ccccc1O | 79% (inactive)
CC(C)(O)Cn1cc(-c2ccc3nc(OC4CC4)ccc3c2)c2c(N)ncnc21 | 49.9% (inactive) and 21% (inactive)

Same assay, conditions: 50 µM

Compound | growth
CC1(C)OB(c2ccc(Cn3cc(F)c(=O)[nH]c3=O)cc2)OC1(C)C | 39.5% (inactive)

Same assay, conditions: 100 µM

Compound | growth
CC#C[C@]1(O)CC[C@H]2[C@@H]3CCC4=CC(=O)CCC4=C3[C@@H](c3ccc4c(c3)OCO4)C[C@@]21C | -20.8% (active)
O=C(O)c1sccc1O | 4.33% (active)
